# System: glycogen synthase kinase-3 (GSK3A per assay name; protocol says GSK3B)
# Assay: compounds binding glycogen synthase kinase-3 – biochemical, small-molecule microarray, 635 nm fluorescence, GSK3A, primary screen (AID 1103); also: the record names both GSK3A and GSK3B
# Settings: fluorescence 635 nm, higher = more signal
row,SMILES,composite z-score
1,CC(=O)NCCCC[C@@H]1NC(=O)[C@@H]2C[C@H](C(=O)NCc3ccc(F)cc3)[C@H](c3cccc(OCCO)c3)N2C1=O,-0.895
2,O=C(CS)NCCCCCNC(=O)[C@H]1C[C@H]2C(=O)N3CCC[C@H]3C(=O)N2[C@H]1c1ccc(O)cc1,-1.07
3,C=C(COC)/C(=C/C[C@H](OC(C)=O)c1ccc(OCCO)cc1)c1cnc2ccccc2c1,0.844
4,COc1cc([C@@H]2N[C@H](C(=O)O)Cc3c2[nH]c2ccccc32)cc(OC)c1OC,0.167
5,C=CC[C@@]1(C(=O)N2CCOCC2)N=C(c2ccc(OCCCO)cc2)O[C@@H]1c1ccccc1,0.175
6,COCCOC(=O)N1C(=O)[C@@]2(c3cc(C#CC4=CCCCC4)ccc31)[C@H](c1ccc(O)cc1)N1[C@H](c3ccccc3)[C@H](c3ccccc3)OC(=O)[C@H]1[C@@H]2C(=O)N1CCCCCCC1,1.3
7,COCCOC(=O)N1C(=O)[C@@]2(c3cc(C#CC4=CCCCC4)ccc31)[C@H](C(=O)NC[C@H](O)c1ccccc1)[C@H]1C(=O)O[C@H](c3ccccc3)[C@H](c3ccccc3)N1[C@@H]2c1ccccc1OCCO,1.05
8,C=CC[C@]1(C(=O)NCC(O)CO)N=C(c2ccc(OCCCO)cc2)O[C@H]1c1ccccc1 (stereo not given in full),0.321
9,C=CCC(OC(C)=O)[C@@H]1[C@@H](N(Cc2cc3ccccc3o2)C(=O)c2ccc(C)cc2)c2cc(OCCCO)ccc2N1C(=O)c1ccc2ccccc2n1 (stereo not given in full),-0.216
10,CC(C)NC(=O)[C@@]1(Cc2ccccc2I)c2ccccc2C(=O)N(C2CCCCC2)[C@H]1c1ccc(CO)cc1,1.2
11,C=C[C@H](OC)[C@@H](OC(=O)Nc1ccc(SC)cc1)c1ccc(OC)c(O)c1,-0.392
12,CCc1cccc(NC(=O)O[C@H]2[C@H](OC(=O)Nc3ccccc3)[C@@H](OC(=O)Nc3ccccc3)[C@@H](OC)O[C@@H]2CO)c1,1.07
13,COCCOC(=O)N1C(=O)[C@@]2(c3cc(C#CCC(C(=O)OC)C(=O)OC)ccc31)[C@H](C(=O)N1CCN(c3ncccn3)CC1)[C@H]1C(=O)O[C@H](c3ccccc3)[C@H](c3ccccc3)N1[C@@H]2c1ccc(O)cc1,0.845
14,COc1ccc(-c2cc3c(c(-c4ccccc4)n2)[Si](C(C)C)(C(C)C)O[C@H]3c2ccccc2)cn1,0.176
15,CCC(=O)[C@]12O[C@@]3([C@@H]4C(=O)OCC[C@@H]41)N(Cc1ccccc1)C(C)=C(C(=O)OC)[C@@H](c1ccccc1)N3C2=O,-0.588
16,CO[C@@H]1COC(=O)[C@H](C)NC(=O)CC=C[C@@H](C)[C@H](NS(=O)(=O)c2ccc(C)cc2)COC(=O)CC=C[C@@H]1C,-0.11
17,CC(=O)Nc1ccc([C@H]2[C@H](C)CC[C@H]3C(=O)N4[C@@H](CC[C@@H](C)[C@@H]4c4ccc(NC(C)=O)cc4)C(=O)N32)cc1,1.17
18,C=CCN(C(=O)C1N(c2ccc(CCO)cc2)C(=O)C2C(C(=O)O)C3C=CC21O3)C(C)(C)C (stereo not given),-0.723
19,CO[C@H]1COC(=O)[C@H](C)NC(=O)CC=C[C@@H](C)[C@H](NS(=O)(=O)c2ccc(C)cc2)COC(=O)[C@@H](OCc2ccccc2)C=C[C@@H]1C,0.258
20,COCCCNC(=O)[C@@]1(Sc2ccc(C)cc2)CC(=O)N(Cc2cc(C(F)(F)F)cc(C(F)(F)F)c2)[C@@H]1c1ccc(CO)cc1I,-1.14
21,CO[C@H]1COC(=O)CC=C[C@H](C)[C@@H](OC)COC(=O)[C@H](Cc2ccccc2)NC(=O)CC=C[C@@H]1C,0.344
22,COCCOC(=O)N1C(=O)[C@@]2(c3cc(C#CCCO)ccc31)[C@H](C(=O)N1CCCCCCC1)[C@H]1C(=O)O[C@H](c3ccccc3)[C@H](c3ccccc3)N1[C@@H]2c1ccc(O)cc1,1.28
23,Cc1ccc(N2C(=O)c3ccccc3[C@@H](C(=O)NCc3ccccc3)[C@@H]2c2ccc(CO)cc2)nc1,-1.13
24,O=C1C2C=CC(C(O)C(c3ccccc3)c3ccccc3)N(Nc3ccc([N+](=O)[O-])cc3)C2C(=O)N1c1ccccc1 (stereo not given),1.32

# Biological target: Epidermal growth factor receptor (Homo sapiens) (UniProt P00533)
# Sequence (P00533 whole entry, looked up): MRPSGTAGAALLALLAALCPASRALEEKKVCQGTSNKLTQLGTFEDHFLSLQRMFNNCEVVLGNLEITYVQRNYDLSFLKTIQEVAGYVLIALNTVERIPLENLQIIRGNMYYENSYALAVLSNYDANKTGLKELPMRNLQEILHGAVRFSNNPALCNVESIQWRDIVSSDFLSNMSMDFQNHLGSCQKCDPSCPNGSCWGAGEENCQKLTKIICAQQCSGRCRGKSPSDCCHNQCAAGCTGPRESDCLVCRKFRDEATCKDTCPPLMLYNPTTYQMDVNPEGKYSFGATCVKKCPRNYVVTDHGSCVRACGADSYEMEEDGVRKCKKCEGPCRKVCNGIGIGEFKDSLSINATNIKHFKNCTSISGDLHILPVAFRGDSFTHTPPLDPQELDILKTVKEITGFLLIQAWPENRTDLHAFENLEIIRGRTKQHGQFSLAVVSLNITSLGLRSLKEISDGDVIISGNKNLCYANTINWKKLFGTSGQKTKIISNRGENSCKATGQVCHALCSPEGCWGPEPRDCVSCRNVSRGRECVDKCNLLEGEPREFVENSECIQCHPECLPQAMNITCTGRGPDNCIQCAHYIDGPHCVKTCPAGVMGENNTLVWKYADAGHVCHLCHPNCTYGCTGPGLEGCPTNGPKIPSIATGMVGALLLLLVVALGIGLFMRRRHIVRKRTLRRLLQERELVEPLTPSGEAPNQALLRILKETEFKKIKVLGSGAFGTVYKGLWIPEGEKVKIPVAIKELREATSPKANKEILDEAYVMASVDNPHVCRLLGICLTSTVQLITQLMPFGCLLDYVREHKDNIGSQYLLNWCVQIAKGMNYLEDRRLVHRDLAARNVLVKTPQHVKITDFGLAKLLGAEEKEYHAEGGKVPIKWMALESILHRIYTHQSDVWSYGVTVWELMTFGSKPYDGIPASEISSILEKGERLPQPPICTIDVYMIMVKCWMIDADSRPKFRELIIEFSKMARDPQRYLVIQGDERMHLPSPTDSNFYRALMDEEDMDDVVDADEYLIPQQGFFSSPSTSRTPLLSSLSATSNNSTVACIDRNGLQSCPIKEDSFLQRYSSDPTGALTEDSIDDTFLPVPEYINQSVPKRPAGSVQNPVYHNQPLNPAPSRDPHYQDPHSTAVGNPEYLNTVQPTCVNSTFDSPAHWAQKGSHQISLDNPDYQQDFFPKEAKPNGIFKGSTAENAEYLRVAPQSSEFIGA
# Assay: compounds binding epidermal growth factor receptor – biochemical, small-molecule microarray, 635 nm fluorescence, primary screen (AID 1104);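 also: score merges 667 nm emission intensity with spot signal to noise over triplicate slides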
# Settings: EGFR binding, higher = more signal
row,SMILES,composite z-score
1,CO[C@H]1COC(=O)[C@@H](C)COC(=O)[C@H](Cc2ccccc2)NC(=O)CC=C[C@H]1C,1.04
2,C=CCC(OC(C)=O)[C@@H]1[C@@H](N(Cc2cccc3ccccc23)C(=O)c2ccc(C)cc2)c2cc(OCCCO)ccc2N1C(=O)c1ccc(-c2ccccc2)cc1 (stereo not given in full),0.0513
3,CC(C)[C@H]1NC(=O)[C@@]23C(=O)N[C@@H](Cc4ccccc4)C2[C@H](C)[C@@]2(C)O[C@H]2C3/C=C/C/C=C\CNC(=O)[C@H](C)NC1=O (stereo not given in full),-1.31
4,CO[C@H]1COC(=O)[C@@H](Cc2ccccc2)NC(=O)[C@@H](C)COC(=O)CC=C[C@@H]1C,0.954
5,CN1CCC(CCCO)=CC1C1CC1 (stereo not given),0.0647
6,CC(C)[Si]1(C(C)C)OCc2cc(C3CC3)nc(-c3ccccc3)c21,-0.385
7,O=C1c2ccccc2[C@](Cc2ccccc2I)(C(=O)O)[C@H](c2ccc(CO)cc2)N1C1CCCCC1,0.947
8,C[C@@H]1NC(=O)CC=C[C@@H](C)[C@@H]2C=C[C@H](O)[C@@H](COC(=O)[C@H](C)NC(=O)CC=C[C@@H](C)[C@@H]3C=C[C@H](O)[C@@H](COC1=O)O3)O2,0.418
9,C=CCc1cccc([C@@H]2[C@@H](C)CC[C@H]3C(=O)N4[C@H](c5cccc(CC=C)c5)[C@@H](C)CC[C@H]4C(=O)N23)c1,0.654
10,C=CC[C@@]12N=C(c3ccc(OCCCO)cc3)O[C@@H]1c1ccccc1CN(Cc1ccccc1)C2=O,-0.0152
11,COc1ccc([C@H]2C[C@H]3C(Br)=C[C@]2(OC)C(=O)[C@]32CO2)cc1,-0.0387
12,C=CCOC(=O)[C@@H]1[C@H]2C(=O)O[C@H](c3ccccc3)[C@H](c3ccccc3)N2[C@H](c2ccc(OCCOC(=O)[C@H]3C[C@H]4C(=O)N5CCC[C@H]5C(=O)N4[C@H]3c3ccc(O)cc3)cc2)[C@@]12C(=O)Nc1ccccc12,0.689
13,CC(=O)NCCCC[C@@H]1NC(=O)[C@@H]2C[C@H](C(=O)NCc3ccc(F)cc3)[C@H](c3cccc(OCCO)c3)N2C1=O,-0.148
14,O=C(CS)NCCCCCNC(=O)[C@H]1C[C@H]2C(=O)N3CCC[C@H]3C(=O)N2[C@H]1c1ccc(O)cc1,0.392
15,C=C(COC)/C(=C/C[C@H](OC(C)=O)c1ccc(OCCO)cc1)c1cnc2ccccc2c1,0.716
16,COc1cc([C@@H]2N[C@H](C(=O)O)Cc3c2[nH]c2ccccc32)cc(OC)c1OC,0.3
17,C=CC[C@@]1(C(=O)N2CCOCC2)N=C(c2ccc(OCCCO)cc2)O[C@@H]1c1ccccc1,-0.622
18,COCCOC(=O)N1C(=O)[C@@]2(c3cc(C#CC4=CCCCC4)ccc31)[C@H](c1ccc(O)cc1)N1[C@H](c3ccccc3)[C@H](c3ccccc3)OC(=O)[C@H]1[C@@H]2C(=O)N1CCCCCCC1,0.405

row,SMILES,composite z-score
1,COCCOC(=O)N1C(=O)[C@@]2(c3cc(C#CC4=CCCCC4)ccc31)[C@H](C(=O)NC[C@H](O)c1ccccc1)[C@H]1C(=O)O[C@H](c3ccccc3)[C@H](c3ccccc3)N1[C@@H]2c1ccccc1OCCO,0.366
2,C=CC[C@]1(C(=O)NCC(O)CO)N=C(c2ccc(OCCCO)cc2)O[C@H]1c1ccccc1 (stereo not given in full),-1.48
3,C=CCC(OC(C)=O)[C@@H]1[C@@H](N(Cc2cc3ccccc3o2)C(=O)c2ccc(C)cc2)c2cc(OCCCO)ccc2N1C(=O)c1ccc2ccccc2n1 (stereo not given in full),0.311
4,CC(C)NC(=O)[C@@]1(Cc2ccccc2I)c2ccccc2C(=O)N(C2CCCCC2)[C@H]1c1ccc(CO)cc1,0.118
5,C=C[C@H](OC)[C@@H](OC(=O)Nc1ccc(SC)cc1)c1ccc(OC)c(O)c1,-0.915
6,CCc1cccc(NC(=O)O[C@H]2[C@H](OC(=O)Nc3ccccc3)[C@@H](OC(=O)Nc3ccccc3)[C@@H](OC)O[C@@H]2CO)c1,0.0832
7,COCCOC(=O)N1C(=O)[C@@]2(c3cc(C#CCC(C(=O)OC)C(=O)OC)ccc31)[C@H](C(=O)N1CCN(c3ncccn3)CC1)[C@H]1C(=O)O[C@H](c3ccccc3)[C@H](c3ccccc3)N1[C@@H]2c1ccc(O)cc1,0.279
8,COc1ccc(-c2cc3c(c(-c4ccccc4)n2)[Si](C(C)C)(C(C)C)O[C@H]3c2ccccc2)cn1,0.0928
9,CCC(=O)[C@]12O[C@@]3([C@@H]4C(=O)OCC[C@@H]41)N(Cc1ccccc1)C(C)=C(C(=O)OC)[C@@H](c1ccccc1)N3C2=O,-0.0835
10,CO[C@@H]1COC(=O)[C@H](C)NC(=O)CC=C[C@@H](C)[C@H](NS(=O)(=O)c2ccc(C)cc2)COC(=O)CC=C[C@@H]1C,0.286
11,CC(=O)Nc1ccc([C@H]2[C@H](C)CC[C@H]3C(=O)N4[C@@H](CC[C@@H](C)[C@@H]4c4ccc(NC(C)=O)cc4)C(=O)N32)cc1,0.168
12,C=CCN(C(=O)C1N(c2ccc(CCO)cc2)C(=O)C2C(C(=O)O)C3C=CC21O3)C(C)(C)C (stereo not given),-3.08
13,CO[C@H]1COC(=O)[C@H](C)NC(=O)CC=C[C@@H](C)[C@H](NS(=O)(=O)c2ccc(C)cc2)COC(=O)[C@@H](OCc2ccccc2)C=C[C@@H]1C,0.286
14,COCCCNC(=O)[C@@]1(Sc2ccc(C)cc2)CC(=O)N(Cc2cc(C(F)(F)F)cc(C(F)(F)F)c2)[C@@H]1c1ccc(CO)cc1I,-1.34
15,CO[C@H]1COC(=O)CC=C[C@H](C)[C@@H](OC)COC(=O)[C@H](Cc2ccccc2)NC(=O)CC=C[C@@H]1C,0.514
16,COCCOC(=O)N1C(=O)[C@@]2(c3cc(C#CCCO)ccc31)[C@H](C(=O)N1CCCCCCC1)[C@H]1C(=O)O[C@H](c3ccccc3)[C@H](c3ccccc3)N1[C@@H]2c1ccc(O)cc1,0.292
17,Cc1ccc(N2C(=O)c3ccccc3[C@@H](C(=O)NCc3ccccc3)[C@@H]2c2ccc(CO)cc2)nc1,-0.446
18,O=C1C2C=CC(C(O)C(c3ccccc3)c3ccccc3)N(Nc3ccc([N+](=O)[O-])cc3)C2C(=O)N1c1ccccc1 (stereo not given),0.66

# Source: PubChem BioAssay
